# Experimental data taken from article PMC11006913.
# Where a chain is given by its changes, count along the chain named.
# Legend:
# Test in all cases: PBM; 200 nM protein, PBS
# Conditions in all cases: dsDNA, one strand shown
# ALX3 [1] = target: ALX3 (Homo sapiens, UniProt O95076 139-225, N203Q)
# ALX3 [2] = target: ALX3 (Homo sapiens, UniProt O95076 139-225)
# ALX3 [3] = target: ALX3 (Homo sapiens, UniProt O95076 139-225, L168Q)
# ALX3 [4] = target: ALX3 (Homo sapiens, UniProt O95076 139-225, L168V)
# ALX3 [5] = target: ALX3 (Homo sapiens, UniProt O95076 139-225, N203S)
# HOXD13 [6] = target: HOXD13 (Homo sapiens, UniProt P35453 263-343, T313R)
# HOXD13 [7] = target: HOXD13 (Homo sapiens, UniProt P35453 263-343)
# HOXD13 [8] = target: HOXD13 (Homo sapiens, UniProt P35453 263-343, T313A)
# PAX4 [9] = target: T1, PAX4 (Homo sapiens, UniProt O43316 9-242, F177V)
# T1 sequence: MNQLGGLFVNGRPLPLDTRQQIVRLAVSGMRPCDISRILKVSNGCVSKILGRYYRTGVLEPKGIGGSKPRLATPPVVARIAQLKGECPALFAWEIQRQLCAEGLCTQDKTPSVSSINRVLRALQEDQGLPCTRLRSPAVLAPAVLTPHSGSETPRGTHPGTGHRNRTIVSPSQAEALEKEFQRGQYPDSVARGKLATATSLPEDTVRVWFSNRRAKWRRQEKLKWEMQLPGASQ
# PAX4 [10] = target: T2, PAX4 (Homo sapiens, UniProt O43316 9-242, R227W)
# T2 sequence: T1 sequence with V169F, R219W
# NKX2-6 [11] = target: T3, NKX2-6 (Homo sapiens, UniProt A6NCS4 118-204)
# T3 sequence: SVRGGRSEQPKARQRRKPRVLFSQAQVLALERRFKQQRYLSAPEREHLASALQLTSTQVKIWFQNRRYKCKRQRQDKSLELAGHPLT
# PROP1 [12] = target: PROP1 (Homo sapiens, UniProt O75360 56-141)
# PROP1 [13] = target: PROP1 (Homo sapiens, UniProt O75360 56-141, R99H)
# NKX2-6 [14] = target: T4, NKX2-6 (Homo sapiens, UniProt A6NCS4 118-204, F151L)
# T4 sequence: T3 sequence with F34L
# PROP1 [15] = target: PROP1 (Homo sapiens, UniProt O75360 56-141, F88S)
# PROP1 (Homo sapiens, UniProt O75360 56-141, F88S), sequence (O75360 56-141 F88S): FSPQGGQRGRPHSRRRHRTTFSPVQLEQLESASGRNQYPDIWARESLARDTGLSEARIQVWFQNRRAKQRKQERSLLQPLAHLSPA
# ALX3 (Homo sapiens, UniProt O95076 139-225), sequence (O95076 139-225): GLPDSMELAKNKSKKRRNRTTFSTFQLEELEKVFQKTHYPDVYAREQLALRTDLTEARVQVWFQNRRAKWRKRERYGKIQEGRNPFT
# ALX3 (Homo sapiens, UniProt O95076 139-225, N203S), sequence (O95076 139-225 N203S): as the sequence (O95076 139-225) above, with N65S counted along it
# ALX3 (Homo sapiens, UniProt O95076 139-225, N203Q), sequence (O95076 139-225 N203Q): as the sequence (O95076 139-225) above, with N65Q counted along it
# ALX3 (Homo sapiens, UniProt O95076 139-225, L168V), sequence (O95076 139-225 L168V): as the sequence (O95076 139-225) above, with L30V counted along it
# ALX3 (Homo sapiens, UniProt O95076 139-225, L168Q), sequence (O95076 139-225 L168Q): as the sequence (O95076 139-225) above, with L30Q counted along it
# HOXD13 (Homo sapiens, UniProt P35453 263-343, T313A), sequence (P35453 263-343 T313A): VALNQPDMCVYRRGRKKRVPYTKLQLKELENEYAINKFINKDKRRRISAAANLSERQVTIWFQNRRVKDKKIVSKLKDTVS
# HOXD13 (Homo sapiens, UniProt P35453 263-343, T313R), sequence (P35453 263-343 T313R): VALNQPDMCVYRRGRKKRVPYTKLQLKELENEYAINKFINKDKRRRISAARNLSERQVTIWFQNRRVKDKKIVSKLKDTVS
# PROP1 (Homo sapiens, UniProt O75360 56-141), sequence (O75360 56-141): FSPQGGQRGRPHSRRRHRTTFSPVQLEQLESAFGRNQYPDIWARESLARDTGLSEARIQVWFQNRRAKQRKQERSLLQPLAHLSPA
# PROP1 (Homo sapiens, UniProt O75360 56-141, R99H), sequence (O75360 56-141 R99H): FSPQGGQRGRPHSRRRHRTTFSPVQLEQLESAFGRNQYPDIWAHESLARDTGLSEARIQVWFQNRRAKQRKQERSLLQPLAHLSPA
# HOXD13 (Homo sapiens, UniProt P35453 263-343), sequence (P35453 263-343): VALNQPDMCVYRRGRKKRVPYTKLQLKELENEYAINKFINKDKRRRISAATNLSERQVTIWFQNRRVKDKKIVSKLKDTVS
sequence,measurement,setting,value
CACCGCCG,binding signal,ALX3 [1],"7.75 upbm affinity estimate (log intensity, higher = more binding, comparable within an allelic series)"
same,binding signal,ALX3 [2],"7.68 upbm affinity estimate (log intensity, higher = more binding, comparable within an allelic series)"
same,binding signal,ALX3 [3],"7.66 upbm affinity estimate (log intensity, higher = more binding, comparable within an allelic series)"
same,binding signal,ALX3 [4],"7.7 upbm affinity estimate (log intensity, higher = more binding, comparable within an allelic series)"
same,binding signal,ALX3 [5],"7.75 upbm affinity estimate (log intensity, higher = more binding, comparable within an allelic series)"
ATTAAAAT,binding signal,ALX3 [1],"8.53 upbm affinity estimate (log intensity, higher = more binding, comparable within an allelic series)"
same,binding signal,HOXD13 [6],"10.6 upbm affinity estimate (log intensity, higher = more binding, comparable within an allelic series)"
same,binding signal,HOXD13 [7],"11.4 upbm affinity estimate (log intensity, higher = more binding, comparable within an allelic series)"
same,binding signal,ALX3 [2],"11.2 upbm affinity estimate (log intensity, higher = more binding, comparable within an allelic series)"
same,binding signal,ALX3 [3],"9.54 upbm affinity estimate (log intensity, higher = more binding, comparable within an allelic series)"
same,binding signal,HOXD13 [8],"11.4 upbm affinity estimate (log intensity, higher = more binding, comparable within an allelic series)"
same,binding signal,ALX3 [4],"9.23 upbm affinity estimate (log intensity, higher = more binding, comparable within an allelic series)"
same,binding signal,ALX3 [5],"8.6 upbm affinity estimate (log intensity, higher = more binding, comparable within an allelic series)"
ATATTATA,binding signal,ALX3 [1],"8.63 upbm affinity estimate (log intensity, higher = more binding, comparable within an allelic series)"
same,binding signal,PAX4 [9],"10.7 upbm affinity estimate (log intensity, higher = more binding, comparable within an allelic series)"
same,binding signal,PAX4 [10],"10.9 upbm affinity estimate (log intensity, higher = more binding, comparable within an allelic series)"
same,binding signal,ALX3 [5],"8.69 upbm affinity estimate (log intensity, higher = more binding, comparable within an allelic series)"
CAGTCGCA,binding signal,ALX3 [1],"7.8 upbm affinity estimate (log intensity, higher = more binding, comparable within an allelic series)"
same,binding signal,ALX3 [2],"7.85 upbm affinity estimate (log intensity, higher = more binding, comparable within an allelic series)"
same,binding signal,ALX3 [3],"7.89 upbm affinity estimate (log intensity, higher = more binding, comparable within an allelic series)"
same,binding signal,ALX3 [4],"7.88 upbm affinity estimate (log intensity, higher = more binding, comparable within an allelic series)"
same,binding signal,ALX3 [5],"7.8 upbm affinity estimate (log intensity, higher = more binding, comparable within an allelic series)"
CGGCCCAG,binding signal,ALX3 [1],"7.75 upbm affinity estimate (log intensity, higher = more binding, comparable within an allelic series)"
same,binding signal,NKX2-6 [11],"8.83 upbm affinity estimate (log intensity, higher = more binding, comparable within an allelic series)"
same,binding signal,ALX3 [2],"7.72 upbm affinity estimate (log intensity, higher = more binding, comparable within an allelic series)"
same,binding signal,PROP1 [12],"6.51 upbm affinity estimate (log intensity, higher = more binding, comparable within an allelic series)"
same,binding signal,PROP1 [13],"6.59 upbm affinity estimate (log intensity, higher = more binding, comparable within an allelic series)"
same,binding signal,ALX3 [3],"7.67 upbm affinity estimate (log intensity, higher = more binding, comparable within an allelic series)"
same,binding signal,NKX2-6 [14],"9.1 upbm affinity estimate (log intensity, higher = more binding, comparable within an allelic series)"
same,binding signal,ALX3 [4],"7.67 upbm affinity estimate (log intensity, higher = more binding, comparable within an allelic series)"
same,binding signal,PROP1 [15],"6.34 upbm affinity estimate (log intensity, higher = more binding, comparable within an allelic series)"
same,binding signal,ALX3 [5],"7.74 upbm affinity estimate (log intensity, higher = more binding, comparable within an allelic series)"
AATTGTCC,binding signal,ALX3 [1],"8.15 upbm affinity estimate (log intensity, higher = more binding, comparable within an allelic series)"
same,binding signal,NKX2-6 [11],"11.4 upbm affinity estimate (log intensity, higher = more binding, comparable within an allelic series)"
same,binding signal,ALX3 [2],"10.1 upbm affinity estimate (log intensity, higher = more binding, comparable within an allelic series)"
same,binding signal,NKX2-6 [14],"9.84 upbm affinity estimate (log intensity, higher = more binding, comparable within an allelic series)"
same,binding signal,ALX3 [5],"8.23 upbm affinity estimate (log intensity, higher = more binding, comparable within an allelic series)"
CCTGGCCC,binding signal,ALX3 [1],"7.75 upbm affinity estimate (log intensity, higher = more binding, comparable within an allelic series)"
same,binding signal,ALX3 [2],"7.59 upbm affinity estimate (log intensity, higher = more binding, comparable within an allelic series)"
same,binding signal,ALX3 [3],"7.65 upbm affinity estimate (log intensity, higher = more binding, comparable within an allelic series)"
same,binding signal,ALX3 [4],"7.67 upbm affinity estimate (log intensity, higher = more binding, comparable within an allelic series)"
same,binding signal,ALX3 [5],"7.74 upbm affinity estimate (log intensity, higher = more binding, comparable within an allelic series)"
ATATAATA,binding signal,ALX3 [1],"8.64 upbm affinity estimate (log intensity, higher = more binding, comparable within an allelic series)"
same,binding signal,PAX4 [9],"10.8 upbm affinity estimate (log intensity, higher = more binding, comparable within an allelic series)"
same,binding signal,PAX4 [10],"10.9 upbm affinity estimate (log intensity, higher = more binding, comparable within an allelic series)"
same,binding signal,ALX3 [5],"8.68 upbm affinity estimate (log intensity, higher = more binding, comparable within an allelic series)"
AATATTAT,binding signal,ALX3 [1],"8.61 upbm affinity estimate (log intensity, higher = more binding, comparable within an allelic series)"
same,binding signal,PAX4 [9],"10.7 upbm affinity estimate (log intensity, higher = more binding, comparable within an allelic series)"
same,binding signal,ALX3 [5],"8.71 upbm affinity estimate (log intensity, higher = more binding, comparable within an allelic series)"
ACCCGGGT,binding signal,ALX3 [1],"7.83 upbm affinity estimate (log intensity, higher = more binding, comparable within an allelic series)"
same,binding signal,ALX3 [2],"8.06 upbm affinity estimate (log intensity, higher = more binding, comparable within an allelic series)"
same,binding signal,ALX3 [3],"8.02 upbm affinity estimate (log intensity, higher = more binding, comparable within an allelic series)"
same,binding signal,ALX3 [4],"7.92 upbm affinity estimate (log intensity, higher = more binding, comparable within an allelic series)"
same,binding signal,ALX3 [5],"7.9 upbm affinity estimate (log intensity, higher = more binding, comparable within an allelic series)"
